Screening data as filed in PubChem BioAssay.
The list is not random: actives were taken first. Their share in the collection is about 4.7%.
PfHsp90 set2 = inhibits growth of yeast expressing Plasmodium falciparum Hsp90 | S. cerevisiae expressing PfHsp90, BacTiter-Glo ATP, 48 h; yeast lacking PDR1 and PDR3 efflux regulators | AID 504621 | 310,000 tested, 0.32% active | inhibition, % at 9.4 µM;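 active = every replicate shows inhibition above about 80%, whatever the replicate mean, limit read from the data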
tim10-1 inh = growth inhibitors of tim10-1 mutant yeast. S. cerevisiae tim10-1 ts strain growth, BacTiter-Glo, 24 h. inhibition, % at 20 µM. 330,000 tested, 2.2% active;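 active = inhibition of at least 40%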;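 also: mutant grown at 25 °C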
ATG4B inh = inhibitors of human ATG4B cysteine protease; 340,000 tested, 0.51% active; inhibition, % at 8.33 µM; ATG4B cleavage of LC3-PLA2, NBD-HPC fluorescence, 1 h; AID 504462; Q9Y4P1; in the data active = inhibition above about 40%
Target sequence (Q9Y4P1 whole entry, looked up): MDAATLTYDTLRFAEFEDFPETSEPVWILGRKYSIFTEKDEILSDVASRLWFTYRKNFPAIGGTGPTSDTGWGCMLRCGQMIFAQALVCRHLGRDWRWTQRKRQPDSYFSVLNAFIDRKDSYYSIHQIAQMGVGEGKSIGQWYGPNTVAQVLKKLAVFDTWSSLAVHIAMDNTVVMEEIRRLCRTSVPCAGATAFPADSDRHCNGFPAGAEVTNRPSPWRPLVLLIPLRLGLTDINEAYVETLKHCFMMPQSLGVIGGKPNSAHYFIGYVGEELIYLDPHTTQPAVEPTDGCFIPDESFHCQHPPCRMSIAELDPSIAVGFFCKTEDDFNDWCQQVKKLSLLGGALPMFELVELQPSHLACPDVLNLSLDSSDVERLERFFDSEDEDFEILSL
tim23-1 inh = tim23-1 yeast growth inhibition. 330,000 tested, 1.3% active. inhibition, % at 20 µM. S. cerevisiae tim23-1 growth, BacTiter-Glo luminescence, 24 h;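 active = growth inhibition of the mutant yeast at or above 50%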;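 also: temperature-sensitive mutant grown at 25 °C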
SKKanGAS inh = inhibitors of SKKanGAS S. pyogenes growth in kanamycin (SK-promoter or general growth effect) | BacTiter-Glo, 6 h | AID 1662 | 300,000 tested, 1.3% active | inhibition, % at 7.5 µM;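 active = mean replicate score, as percent of positive control median, at least 50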;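 also: strain carries kanamycin resistance gene driven by streptokinase promoter and grows in 40 µg/ml kanamycin; loss of luminescence reflects streptokinase promoter inhibition or plain growth inhibition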
TIM10 inh = growth inhibitors of TIM10 yeast strain. S. cerevisiae TIM10 strain growth, BacTiter-Glo luminescence, 24 h. inhibition, % at 10 µM. 330,000 tested, 1.4% active. AID 463195;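 active = inhibition of 40% or more at the single tested concentration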;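 also: wild-type TIM10 isogenic control strain grown at permissive 25 °C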
tim10-1 conf = tim10-1 yeast growth inhibition, confirmed; AID 463213; shares compounds with tim10-1 inh; 7,400 tested, 56% active; inhibition, % at 20 µM; S. cerevisiae tim10-1 ts strain growth, BacTiter-Glo, 24 h;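 active = inhibition of yeast growth at or above a set limit in either of two repeat tests at 20 µM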;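 also: tim10-1 mutant grown at permissive 25 °C to find synthetic lethal compounds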
TIM10 conf = confirmation of TIM10 yeast growth inhibitors; 4,600 tested, 63% active; S. cerevisiae tim10 strain growth, BacTiter-Glo luminescence, 24 h; inhibition, % at 10 µM; shares compounds with TIM10 inh; AID 463215;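 active = inhibition of yeast growth at or above a set limit in either of two replicates at 10 µM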; also: this counterscreen used the strain with wild-type TIM10
Hits are given with their value; - = inactive; ? = inconclusive; . = not tested or not shown.

SMILES | PfHsp90 set2 | tim10-1 inh | ATG4B inh | tim23-1 inh | SKKanGAS inh | TIM10 inh | tim10-1 conf | TIM10 conf
Cc1cc(CC(C)C)n(-c2nc3ccccc3c(=O)n2OCC(=O)N(C)C)n1 | - | - | - | - | . | - | . | .
c1ccc(-c2noc(-c3cccc4ccccc34)n2)cc1 | - | - | - | - | - | - | . | .
CN(Cc1ccc(OC(F)F)cc1)C(=O)c1cccc(S(=O)(=O)N2CCN(c3ccccc3)CC2)c1 | - | . | - | . | . | . | . | .
Cc1cccc(N2CCN(C(=O)c3ccc(N4CCCC4=O)cc3)CC2)c1C | - | 45 | - | - | - | 42 | 31 | -
COc1ccc(CCNC(=O)C2CCN(S(=O)(=O)c3ccc4c(c3)oc(=O)n4C)CC2)cc1OC | - | - | - | - | - | - | . | .
CCOc1ccc2nc3ccc4[nH]onc4c3c2c1 | - | 42 | - | - | - | 48 | 53 | 53
COc1ccc(C(=O)Nc2ccccc2C(=O)N/N=C/c2cccc3ccccc23)cc1 | . | 60 | - | - | - | 56 | 57 | 37
CN(C)/N=C/c1ccc(Sc2ccc([N+](=O)[O-])cc2[N+](=O)[O-])o1 | - | 42.9 | - | - | - | 40.3 | 43.6 | 46.8
COc1ccc2cc3cc(C(=O)NCCN4CCN(c5ccccc5F)CC4)oc3nc2c1 | - | 71 | - | - | - | 79 | 63 | -
CCc1ccc(NC2=CC(=O)CC(c3ccco3)C2)cc1 (stereo not given) | - | 42 | - | - | - | 41 | - | -
N/C(=N\OC(=O)c1ccccc1Br)c1cccc([N+](=O)[O-])c1 | - | 79.1 | - | - | - | 41.3 | 84.5 | 53.8
COc1ccc(C2CC(c3ccccc3)=NN2C(=O)COC(=O)c2nc3nc(C)cc(C)n3n2)cc1 (stereo not given) | - | - | - | - | - | - | . | .
CC(C)(C)NC(=O)c1ccc2c(c1)C1C3CCC(C3)C1C(c1ccccc1)N2 (stereo not given) | - | 44 | - | - | - | 42 | 34 | -
CC(C(=O)N1CCc2ccccc21)n1cccc1 (stereo not given) | - | - | - | - | - | - | . | .
O=C(NNC(=O)c1cc2ccccc2cc1O)c1cccs1 | - | - | - | - | - | - | . | .
O=C(NCc1ccco1)c1csc(Nc2ccccc2Cl)n1 | . | 52 | - | - | - | 42 | 43 | 30
CC(C)(Cc1ccc(O)cc1)NC(=O)CC(=O)N=Nc1c(O)[nH]c2ccc(Br)cc12 | - | - | - | - | - | - | . | .
Cc1nn2c(NCCCn3ccnc3)cc(C(C)C)nc2c1-c1ccccc1 | - | - | - | - | - | - | . | .
O=C(COc1cccc(C(F)(F)F)c1)Nc1ccc(S(=O)(=O)N2CCCCC2)cc1 | - | 43 | - | - | - | 45 | 49 | 59
Cc1ccc(C(=O)ON=C2CCN(c3ccc([N+](=O)[O-])cc3)CC2)cc1 | - | 53 | - | - | - | 61 | 49 | 63
Cc1nc(Nc2ncc3c(n2)CC(C)(C)CC3=O)nc2ccccc12 | - | . | - | . | . | . | . | .
COc1cccc(C(C[N+](=O)[O-])c2c(C)[nH]n(-c3ccccc3)c2=O)c1 (stereo not given) | - | 51 | - | - | - | 62 | 64 | 89
CCOC(=O)N1CCN(S(=O)(=O)c2ccc3c(c2)CCN3C(=O)C2CCC2)CC1 | - | 56.5 | - | - | - | 46.9 | 53.3 | -
Cc1ccc(C)n1-c1sc2c(c1C#N)CCCC2 | - | - | - | - | - | - | . | .
Cn1cc(C(=O)NC2CCCCC2)c(=O)c2cc(S(=O)(=O)N3CCCC3)ccc21 | - | - | - | - | - | - | . | .
SMILES | PfHsp90 set2 | tim10-1 inh | ATG4B inh | tim23-1 inh | SKKanGAS inh | TIM10 inh | tim10-1 conf | TIM10 conf
CCC(CC)c1nnc(NC(=O)c2ccc3c(c2)OCO3)s1 | - | - | - | - | - | - | . | .
NC(=O)c1cc([N+](=O)[O-])ccc1NCc1ccc(N)cc1 | - | 57 | - | - | . | 54 | 48 | 65
CC(NC(=O)C(=S)N1CCN(C)CC1)c1ccccc1 (stereo not given) | . | - | - | - | - | - | . | .
Cc1cccc(N2CCN(C(=O)c3ccc(Cl)c(S(=O)(=O)NCc4ccco4)c3)CC2)c1C | - | 45 | - | - | - | 50 | 39 | 40
Cc1ccc(C(=O)COC(=O)CNC(=O)c2ccc(Br)o2)cc1[N+](=O)[O-] | - | - | - | - | - | - | . | .
CCOC(=O)Cn1c(=O)c2c(nc(N3CCCCC3)n2C)n(C)c1=O | - | - | - | - | - | - | . | .
O=c1cc(-c2c(F)c(F)c(F)c(F)c2F)oc2c(F)c(F)c(F)c(F)c12 | . | 42 | . | - | - | 54 | 46 | 41
C/C(=N\NC(=O)COc1ccccc1-c1ccccc1)c1cccnc1 | - | - | - | - | - | - | . | .
COc1ccc2[nH]c(=O)c(CN(Cc3nnnn3Cc3ccco3)C3CCCCC3)cc2c1 | - | - | - | - | - | - | . | .
Cc1cc(Br)c2c(c1)/C(=C/C(=O)c1cccs1)C(=O)N2 | 88 | 47 | - | - | - | 50 | 34 | 68
N/C(CSc1ccc(Cl)cc1)=N\S(=O)(=O)c1ccc(Cl)cc1 | - | - | - | - | - | - | . | .
CCOC(=O)C1=C(C)N=C2SCCC(=O)N2[C@@H]1/C=C/c1ccccc1 | - | - | - | - | - | - | . | .
O=C(C1CCN(S(=O)(=O)c2cccc3nsnc23)CC1)N1CCCc2ccccc21 | - | - | - | - | - | - | . | .
O=C(Cn1c2ccc(F)cc2c2nc3n(c(=O)c21)CCS3)Nc1ccccc1F | . | 51 | . | - | - | 52 | 44 | 42
COc1ccc(C2c3[nH]c4ccccc4c3C[C@H]3C(=O)N(c4ccccc4C(=O)N4CCC(C(=O)O)CC4)C(=O)N23)cc1 (stereo not given in full) | - | - | - | - | - | - | . | .
O=c1c2cccc3c2c(nn1CN1CCOCC1)-c1ccccc1-3 | - | 52.9 | - | - | - | 41.1 | - | 51.5
Cc1cc([N+](=O)[O-])ccc1-c1ccc(C2Nc3ccccc3C(=O)N2O)o1 (stereo not given) | ? | 52.9 | - | - | - | 41.3 | 35.8 | -
COc1cc(/C=N/NC(=O)Nc2ccccc2)ccc1OC(C)=O | - | - | - | - | - | - | . | .
Nc1c2c(nc3ccc(Br)cc13)N(Cc1ccccc1)CC2 | - | - | - | - | - | - | . | .
O=C1CC(c2ccc3c(c2)OCCO3)Oc2ccc([N+](=O)[O-])cc21 (stereo not given) | - | 42.3 | - | - | - | 44.7 | 38.8 | 54.0
CCOC(=O)c1sc(=NC(=O)c2ccc(C)cc2)n(C)c1C | . | - | - | - | - | 42 | . | -
NNc1nc2c(-c3ccc(F)cc3)nnn2c2ccccc12 | - | 46 | - | - | - | 74 | 56 | 73
CC1CCN(C(=S)SCc2nc(N)nc(Nc3ccccc3)n2)CC1 | - | 41 | - | - | - | 43 | - | 34
